Measurements as given in PMC5540273 (PLoS ONE, 2017).

How the values were obtained:
Settings in all cases: concentration: 1 μM, replicates: in singlicate; n = 1
[1] = test system: T1, ASK2
T1 construct: gene MAP3K6

[2] = test system: AURKA
[3] = test system: AURKB
[4] = test system: AURKC
[5] = test system: AXL
[6] = test system: T2, BIKE
T2 construct: gene BMP2K

[7] = test system: BLK
[8] = test system: BMPR1A
[9] = test system: BMPR1B
[10] = test system: BMPR2
[11] = test system: BMX
[12] = test system: BRAF
[13] = test system: T3, BRK
T3 construct: gene PTK6

[14] = test system: BRSK1
[15] = test system: BRSK2
[16] = test system: BTK
[17] = test system: BUB1
[18] = test system: CAMK1B
[19] = test system: CAMK1D
[20] = test system: CAMK1G
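Further: KINOMEscan kinase panel screen.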

Structure (SMILES) | %Inh [1] | %Inh [2] | %Inh [3] | %Inh [4] | %Inh [5] | %Inh [6] | %Inh [7] | %Inh [8] | %Inh [9] | %Inh [10] | %Inh [11] | %Inh [12] | %Inh [13] | %Inh [14] | %Inh [15] | %Inh [16] | %Inh [17] | %Inh [18] | %Inh [19] | %Inh [20]
CC(C)(C)c1ccc2nccc(Nc3cccc(O)c3)c2c1 [GW856795] | 0% | 0% | 33% | 0% | 70% | 0% | 59% | 0% | 44% | 38% | 0% | 41% | 51% | 0% | 11% | 43% | 24% | 68% | 13% | 0%
Cc1ccc(C(=O)N2CC[C@@H](O)C2)cc1-n1c(C)cc(OCc2ccc(F)cc2F)c(Br)c1=O | 0% | 0% | 0% | 0% | 0% | 0% | 70% | 0% | 54% | 0% | 0% | 58% | 20% | 0% | 0% | 0% | 0% | 0% | 17% | 0%
CC(C)c1nc(-c2cccc(NS(=O)(=O)c3c(F)cccc3F)c2F)c(-c2ccnc(Nc3ccc(N4CCOCC4)nc3)n2)s1 [GSK2008607] | 3% | 93.6% | 91.8% | 53% | 97.5% | 24% | 99.7% | 53% | 98.5% | 0% | 99.2% | 99.9% | 88% | 49% | 75% | 95.3% | 98% | 67% | 94.3% | 42%
CC(=O)N1CCN(c2ccc(Nc3nccc(-c4sc(C(C)C)nc4-c4cccc(NS(=O)(=O)c5cccc(Cl)c5)c4)n3)cn2)CC1 [GSK1660437] | 2% | 0% | 0% | 10% | 68% | 24% | 91.4% | 0% | 97.1% | 0% | 56% | 99.3% | 91.8% | 0% | 2% | 36% | 91% | 0% | 12% | 0%
Cn1cc(-c2[nH]c3cc(NC(=O)[C@H](N)C4CCCCC4)cc4c3c2C=NNC4=O)cn1 | 0% | 100% | 99.7% | 99.3% | 99.9% | 100% | 99.5% | 19% | 87% | 22% | 13% | 39% | 14% | 31% | 61% | 94.2% | 100% | 87% | 90.4% | 0%
CCn1c(-c2nonc2N)nc2c(C#CC(C)(C)O)ncc(OCCCCN)c21.O=C(O)C(F)(F)F.O=C(O)C(F)(F)F [GSK507274] | 16% | 0% | 38% | 9% | 0% | 26% | 8% | 14% | 0% | 12% | 19% | 8% | 27% | 0% | 0% | 0% | 37% | 0% | 40% | 7%
CN(C)Cc1ccc(-c2ccc3c(Nc4ccc(Oc5ccccn5)cc4)ccnc3c2)o1 [GW567148] | 0% | 0% | 81% | 51% | 2% | 17% | 91.5% | 0% | 0% | 28% | 12% | 1% | 95.2% | 0% | 0% | 74% | 0% | 0% | 0% | 0%
O=C(Nc1n[nH]c2nc(-c3ccc(O)cc3)ccc12)C1CC1 [SB-710363] | 12% | 11% | 47% | 0% | 37% | 32% | 12% | 8% | 34% | 16% | 22% | 0% | 0% | 26% | 11% | 0% | 0% | 0% | 0% | 4%
COc1cc2c(cc1OCCN1CCNCC1)ncc1c3ccc(C#N)cc3[nH]c21 | 16% | 21% | 65% | 9% | 32% | 97.8% | 0% | 12% | 22% | 19% | 17% | 28% | 0% | 25% | 0% | 2% | 99% | 28% | 30% | 14%
